{"source": "PubChem BioAssay (NCATS)", "note": "Records with an inconclusive call do not appear. A call without a number means that no potency is given here. Calls of active or inactive are those of the source. The call rests on the fitted dose curve; in most records, active means well fitted inhibition curve with a large enough effect; inconclusive means small, poorly fitted or top-dose-only effect; inactive means no such curve, though single readings can be large or run the other way."}
{"target": "Retinaldehyde dehydrogenase 3 (Homo sapiens) (UniProt P47895)", "assay": "qHTS for Inhibitors of the Aldehyde Dehydrogenase Family (ALDH1A3) Primary screen (AID 2061315)", "conditions": "ALDH inhibition qHTS; series mostly up to 56 µM"}
{"smiles": "O=c1c(Nc2ccc(F)c(C(F)(F)F)c2)c(Nc2nnc(-c3ccncc3)s2)c1=O", "Potency": "inactive"}
{"smiles": "N#Cc1c(-c2ccc(C(F)(F)F)cc2)no[n+]1[O-]", "Potency": "inactive"}
{"smiles": "Cc1ccc(OCCn2c(CCNC(=O)c3ccc(C(C)(C)C)cc3)nc3ccccc32)cc1", "Potency": "inactive"}
{"smiles": "c1csc(CNc2ncnc3cc(-c4ccc5c(c4)OCO5)ccc23)c1", "Potency": "inactive"}
{"smiles": "O=C(O)c1ccc(CSc2nnc(-c3cccc([S+](=O)([O-])N4CCCC4)c3)n2-c2ccccc2)cc1", "Potency": "inactive"}
{"smiles": "O=C(O)c1cccc(-n2cccc2/C=C2/NC(=O)N(c3cccc(Cl)c3)C2=O)c1", "Potency": "inactive"}
{"smiles": "Cc1cc(NS(=O)(=O)c2ccc(NS(=O)(=O)Cc3ccc(Cl)c(Cl)c3)cc2)no1", "Potency": "inactive"}
{"smiles": "Cc1cc(NS(=O)(=O)c2cc3c(cc2N[C@@H](C)CO)NC(=O)CC3)ccc1F", "Potency": "inactive"}
{"smiles": "OCc1ccc(-c2ccc3ncnc(NCc4cccs4)c3c2)o1", "Potency": "inactive"}
{"smiles": "O=C(OCC#CCNc1nnc(-c2cccc3ccccc23)o1)c1cccs1", "Potency": "inactive"}
{"smiles": "O=C(Cc1ccc(Cl)c(Cl)c1)Nc1ccc(S(=O)(=O)Nc2cccc(O)c2)cc1", "Potency": "inactive"}
{"smiles": "COc1ccc(C2c3ccc4ccccc4c3Oc3ncn(CCN4CCOCC4)c(=N)c32)cc1OC", "note": "(stereo not given)", "Potency": "inactive"}
{"smiles": "Cc1cc(C)nc(NC(=S)N2CCN(c3cccc4ccccc34)CC2)c1", "Potency": "inactive"}
{"smiles": "CC(O)c1ccc(-c2ccc3ncnc(NCC4CCCO4)c3c2)o1", "note": "(stereo not given)", "Potency": "inactive"}
{"smiles": "NC(=O)C1CCN(c2nc(-c3cccc4sc5ccccc5c34)cs2)CC1", "Potency": "inactive"}
{"smiles": "Cc1cccc(CNc2ccnc(-c3ccc4ccccc4c3)n2)c1", "Potency": "inactive"}
{"smiles": "CC(C)(C)OC(=O)N1CCN(c2ccc(OCc3ccc(-c4ccc(C#N)cc4)o3)cc2)CC1", "Potency": "inactive"}
{"smiles": "O=C(Nc1ccc(-c2nc3ccccc3[nH]2)cc1)c1ccc2ncsc2c1", "Potency": "inactive"}
{"smiles": "Cc1ccccc1NC(=O)CN1C(=O)N/C(=C\\c2cn(-c3cccc(C(=O)O)c3)cn2)C1=O", "Potency": "inactive"}
{"smiles": "NC(=O)C1CCN(c2nc(-c3ccc(OC(F)(F)F)cc3)cs2)CC1", "Potency": "inactive"}
{"smiles": "COc1ccc(C2c3ccc(OCc4ccccc4)cc3Oc3ncn(CCN4CCOCC4)c(=N)c32)cc1OC", "note": "(stereo not given)", "Potency": "inactive"}
{"smiles": "COCCNc1ccc(NC(=O)c2cccs2)cn1", "Potency": "inactive"}
{"smiles": "O=C(Nc1ccc(-c2nc3ccccc3[nH]2)cc1)c1ccc(-c2ccccc2)cc1", "Potency": "inactive"}
{"smiles": "CCOC(=O)c1[nH]c2c(c1C)CCC(c1ccco1)C2", "note": "(stereo not given)", "Potency": "inactive"}
{"smiles": "O=c1c2ccccc2nc2sc(NCc3ccccc3)nn12", "Potency": "inactive"}
{"smiles": "COc1cc(-c2ccc3ncnc(NCc4cccs4)c3c2)cc(OC)c1OC", "Potency": "inactive"}
{"smiles": "c1nc(NCCc2cnc[nH]2)c2ccc(-c3ccc4c(c3)OCO4)cc2n1", "Potency": "inactive"}
{"smiles": "CNc1cccc(S(=O)(=O)N2CCCN(S(=O)(=O)c3ccc4c(c3)OCCO4)CC2)c1", "Potency": "inactive"}
{"smiles": "O=[S+]([O-])(Nc1ccc2ccccc2c1)c1ccc(NCc2ccc(Cl)cc2O)cc1", "Potency": "inactive"}
{"smiles": "COc1ccccc1NS(=O)(=O)c1cc(NC(=O)c2ccccc2)ccc1N1CCCC1", "Potency": "inactive"}
{"smiles": "NC(=O)c1cccc(-c2cc(O)cc(OC(=O)NC3CCCCC3)c2)c1", "Potency": "inactive"}
{"smiles": "Cc1nc(CN(C)c2ncnc3cc(-c4ccc5c(c4)OCO5)ccc23)cs1", "Potency": "inactive"}
{"smiles": "CC(=O)Nc1sc2c(c1-c1nc3ccccc3s1)CCN(C(C)=O)C2", "Potency": "inactive"}
{"smiles": "CCC/C=C/c1cc2c(C=O)c(O)c(CC=C(C)C)cc2o1", "Potency": "inactive"}
{"smiles": "O=c1c2ccccc2nc2sc(NCc3ccc(Sc4ccccc4)cc3)nn12", "Potency": "inactive"}
{"smiles": "Cc1ccc(C)c(SC2=N[S+](=O)([O-])c3cc(C(=O)Nc4ccc5ncccc5c4)ccc32)c1", "Potency": "inactive"}
{"smiles": "Cc1cc(C)nc(NC(=S)N2CCN(c3ccc4c(c3)OCO4)CC2)c1", "Potency": "inactive"}
{"smiles": "Cc1ccc(NS(=O)(=O)c2cc3c(cc2C)NC(=O)CO3)cc1C", "Potency": "inactive"}
{"smiles": "Cn1ncc2ccc(-c3ccc4ncnc(NCc5cccs5)c4c3)cc21", "Potency": "inactive"}
{"smiles": "Cc1cccc(N2CCN(C(=S)Nc3cc(C)ccn3)CC2)c1", "Potency": "inactive"}
